Assay [1] is described as follows: P-glycoprotein substrates identified in KB-3-1 adenocarcinoma cell line, qHTS therapeutic library screen (AID 1346986). Note: nearly all actives have a fitted effect of over 60% in size.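 Note: potency is the fitted concentration of half-maximal effect; potency is for cytotoxicity meaning loss of cell viability.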 The method, boiled down: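 Resistance attributable to P-gp was assessed by comparing AC50 in KB-8-5-11 with parental KB-3-1 and by tariquidar reversal. Cells were exposed 72 h and viability read by CellTiter-Glo.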
On the technique in general: In qHTS, concentration-response curves come from the screen itself.

A short description of assay [2]: P-glycoprotein substrates identified in KB-8-5-11 adenocarcinoma cell line, qHTS therapeutic library screen (AID 1346987). Note: series mostly up to about 44 µM; nearly all actives have a fitted effect of over 65% in size. An outline of the steps: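 Steps: plate 500 KB-8-5-11 cells/well in DMEM + 10% FCS (colchicine removed); pin compounds in dose-response; incubate 72 h, 37 degree C, 5% CO2; add CellTiter-Glo, 5 min; read luminescence.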
The nature of assay [3]: Primary qHTS for inhibitors of nuclear receptor binding SET domain protein 2 (NSD2) in an RCH-ACV wild type WT cells (2C) (AID 1645877). Note: nearly all actives have a fitted effect of over 70% in size. Note: potency is the fitted concentration of half-maximal effect.
Assay [4] deals with Glutathione peroxidase 1 (Homo sapiens) (UniProt P07203). The assay is described as follows: Primary qHTS Assay for Inhibitors of Recombinant Selenoprotein Glutathione Peroxidase 1 (GPX1) (AID 1845191). Note: nearly all actives have a fitted effect of over 65% in size. The method, boiled down: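 Recombinant GPX1 (10 nM final) was preincubated with compound for 30 min at room temperature, then reacted with 1 mM GSH, 0.5 mM CHP, 0.5 mM NADPH and 100 nM glutathione reductase; NADPH fluorescence (340/450 nm) was read at 0 and 15 min.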
Sequence of Glutathione peroxidase 1 (Homo sapiens) (P07203 whole entry, looked up): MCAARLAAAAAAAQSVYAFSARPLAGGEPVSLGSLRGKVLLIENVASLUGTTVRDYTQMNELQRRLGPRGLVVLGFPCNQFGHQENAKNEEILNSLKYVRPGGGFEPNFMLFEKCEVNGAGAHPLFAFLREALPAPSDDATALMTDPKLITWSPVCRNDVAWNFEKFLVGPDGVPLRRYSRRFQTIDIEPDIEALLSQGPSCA

Assay [5] in a line: Primary qHTS for inhibitors of nuclear receptor binding SET domain protein 2 (NSD2) in an isogenic RCH-ACV NSD2 p.E1099K mutant (9B) (AID 1645876). Note: nearly all actives have a fitted effect of over 70% in size. Note: potency is the fitted concentration of half-maximal effect.
Assay [6] concerns Zika virus NS2B-NS3 protease. Description: Primary screen GU AMC qHTS for Zika virus inhibitors (AID 1347154). Note: nearly all actives have a fitted effect of over 70% in size. An outline of the steps:
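Unlinked Zika NS2B hydrophilic domain/NS3 protease domain noncovalent complex (25 nM final) in 10 mM Tris-HCl pH 8.0, 0.01% Tween 20, with AMC peptide substrate. Fluorescence (ex 340, em 450 nm) change over 15 min, room temperature; percent inhibition fitted to 4-parameter Hill equation.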

Assay [7] deals with Tyrosine-protein kinase Yes (Homo sapiens) (UniProt P07947). Description: qHTS for small molecule inhibitors of Yes1 kinase: Primary Screen (AID 686947). Note: potency is the fitted concentration of half-maximal effect; nearly all actives have a fitted effect of over 60% in size. The method, boiled down:
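Yes1 (4 nM) preincubated 20 min with compound, then 60 min room-temperature reaction with 0.1 mM ATP and 0.3 mg/mL poly(E4Y) in pH 7.5 Tris, 10 mM MgCl2. ADP measured by ADP-Glo luminescence, normalised to enzyme/no-enzyme controls.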

Assay [8] can be described thus: qHTS for small molecule inhibitors of Yes1 kinase: Counter Assay (AID 686950).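 Note: no kinase present so only ADP-Glo detection of a fixed ADP amount is tested; luminescence from ADP-Glo reporting ADP in a fixed ATP and ADP mixture; series mostly up to about 77 µM.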 The method, boiled down:
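Enzyme-free ADP-Glo interference check: compounds were preincubated 20 min in buffer, then an ATP/ADP mix (0.08 mM ATP, 0.02 mM ADP final) was added for 60 min at room temperature before two-step ADP-Glo luminescence detection.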

Inconclusive results are not listed. Activity calls are given as the source filed them. Calls come from the whole dose curve; as a rule, active = well fitted curve in the direction sought with a large enough effect; inconclusive = small, poorly fitted or top-dose-only effect, or another doubt; inactive = no such curve, though single readings can be large; an effect the other way counts as inactive or inconclusive.

Sequence of Tyrosine-protein kinase Yes (Homo sapiens) (P07947 whole entry, looked up): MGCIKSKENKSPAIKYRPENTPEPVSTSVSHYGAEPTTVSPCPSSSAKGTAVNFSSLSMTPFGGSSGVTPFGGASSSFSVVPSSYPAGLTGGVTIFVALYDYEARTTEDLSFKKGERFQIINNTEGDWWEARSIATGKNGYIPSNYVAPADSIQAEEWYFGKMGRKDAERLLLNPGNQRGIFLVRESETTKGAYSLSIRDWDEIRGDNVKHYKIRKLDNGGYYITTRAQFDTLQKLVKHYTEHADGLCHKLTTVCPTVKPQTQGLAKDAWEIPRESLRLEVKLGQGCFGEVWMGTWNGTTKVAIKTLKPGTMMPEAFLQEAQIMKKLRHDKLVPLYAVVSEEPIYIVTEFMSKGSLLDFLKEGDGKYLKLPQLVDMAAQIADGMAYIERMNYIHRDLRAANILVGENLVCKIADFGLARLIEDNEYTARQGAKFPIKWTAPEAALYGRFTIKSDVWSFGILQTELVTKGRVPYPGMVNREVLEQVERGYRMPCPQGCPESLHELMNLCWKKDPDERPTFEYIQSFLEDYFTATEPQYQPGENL

As to `C[n+]1cc(NC(=O)c2cccc(C(=O)Nc3cc4ccccc4[n+](C)c3)n2)cc2ccccc21`, the Potency in assay [1] was 16.4 µM (active). The Potency entry in assay [2], in assay [3] and in assay [4] was “inactive” in each case.
As to `Nc1ccn([C@H]2O[C@@H](CO)[C@H](O)[C@H]2O)c(=O)n1`, the Potency in assay [1] was 3.66 µM (active); in assay [5] it was 0.0206 µM (active); in assay [3], 0.0164 µM (active).
Turning to `c1ccc(-c2[nH]ncc2-c2ccnc3ccccc23)nc1`, the Potency entry in assay [1], in assay [6], in assay [5], in assay [3] and in assay [4] was “inactive” in each case.
Regarding `O=C1NC(=NCc2cccs2)S/C1=C/c1ccc2ncccc2c1`, the values for the Potency in assay [1], in assay [5] and in assay [3] were 4.11 µM (active), 3.66 µM (active) and 2.91 µM (active), respectively. For the same molecule, the Potency entry in assay [4] is “inactive”.
Take `Cc1nc(CNc2ncnc3ccc(-c4ccc5c(c4)OCO5)cc23)cs1`: the Potency result in assay [1], in assay [2] and in assay [4] was “inactive” throughout.
Take `O=C(/C=C/c1nc2ccccc2[nH]1)c1c(-c2ccccc2)c2cc(Cl)ccc2[nH]c1=O`: the figures for the Potency in assay [1], in assay [5] and in assay [3] were 7.31 µM (active), 1.16 µM (active) and 1.03 µM (active), respectively.
For the molecule `COc1cc2c(cc1OC)/C(=C/c1ccc(O)cc1)C(=O)N2`, the Potency entry in assay [1], in assay [2] and in assay [4] was “inactive” throughout.
On to `CN(c1ccc(NC(=O)Nc2ccc(OC(F)(F)F)cc2)cc1)c1ccnc(Nc2cccc(S(N)(=O)=O)c2)n1`, for which the Potency was 0.0823 µM (active) in assay [7], 18.4 µM (active) in assay [1], 3.66 µM (active) in assay [5] and 1.03 µM (active) in assay [3]. Further, the molecule was called inactive in assay [8]. In addition, in assay [4], the Potency entry was “inactive”.
For the molecule `O=C(NCCc1c[nH]c2ccc(O)cc12)c1ccc2ccccc2c1O`, the Potency in assay [1] was 8.2 µM (active). In assay [4], the Potency entry was “inactive”.

These data come from PubChem BioAssay (NCATS).
